The campaign covered roughly 3,600 compounds. About 100 (2.8%) were called active. A selection follows. A number with no mark means an inactive call.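 How the source made its calls: active means inhibition above 30% at one or more concentrations, seen consistently on every test date; inconclusive means results that disagree between repeat test dates; inactive means the rest.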
Test: biotin-GST/anti-GST TR-FRET signal inhibitors, dose response, artefact control for Vif-APOBEC3G degradation inhibitor project, biochemical (AID 1117362);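 further: biotinylated GST protein used in place of GST-Vif 1-94 and biotin-A3G peptide; detects fluorescence quenchers or blockers of GST binding to anti-GST antibody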
Conditions: TR-FRET counter screen; series mostly up to 100 µM; inhibition: at the top concentration

Point of comparison: `CCCN1C(=O)S/C(=C\c2ccc(N3CCOCC3)cc2C)C1=O`, “inhibition” value 3.79%. Against it:
- CCN(C(=O)c1coc(=O)c(Br)c1)c1ccc2c(c1)OCO2 — higher, 25.4%
- COc1ccc(NC(=O)/C(C#N)=C\c2ccc(Br)o2)cc1 — higher, 9.72%
- COc1ccc2c(c1)c(=O)oc1cc(OCC(=O)N3CCC(C)CC3)ccc12 — lower, -4.74%
- CC(C)(C)OC(=O)N(Cc1ccccc1)Cc1cccc(OCc2cccc(NC(=O)c3ccccc3)c2)c1 — lower, 1.79%
- Cc1cc(C(=O)COC(=O)c2cc(O)c3ccccc3c2O)c(C)n1CC1CCCO1 (stereo unspecified) — higher, 6.11%
- CCOc1ccc2[nH]c(=O)c(CN(Cc3ccco3)C(=O)c3ccc(Br)cc3)cc2c1 — lower, -4.7%
- CCOC(=O)C1=C(C)N=C2SC(C(=O)OC)=CC(=O)N2C1c1cc(OC)c(OC)c(OC)c1 (stereo unspecified) — lower, 0.25%
- CC(C)OC(=O)c1cccc(C(=O)O)n1 — lower, 0.71%
- O=C(NCc1ccccn1)c1coc(=O)c(Br)c1 — lower, -1.46%
- CN(CCc1ccccc1)C(=O)c1ccc(NC(=O)Cc2ccc(NC(=O)C3CCN(C(=O)CCc4ccccc4)CC3)cc2)cc1 — lower, -4.37%
- Cc1ccc(C2SCC(=O)N2Cc2cn3ccsc3n2)o1 (stereo unspecified) — lower, 0.01%
- CCn1c(SCC(=O)Nc2cc(C)on2)nnc1-c1cccnc1 — higher, 15%
- C/C(=N\Nc1ccc(Cl)c(C(=O)O)c1)c1ccc[nH]1 — lower, -6.35%
- COc1ccc(C2=CC(c3ccc(Cl)cc3)n3cnnc3N2)cc1OC (stereo unspecified) — lower, -9.19%
- COc1ccc(Nc2ccc(OC)cc2)cc1 — higher, 20.4%
- Cc1nn(-c2ccccc2)c2sc(C(=O)N3CCc4ccccc4C3)cc12 — lower, -2.11%
- C/C(N)=C(/C#N)C(=O)CSc1nnc(NC(C)C)s1 — higher, 18.7%
- CCN1CCN(C2=NC(=O)/C(=C/c3ccc(C)o3)S2)CC1 — higher, 8.23%
- Cc1ccc2cc(C(c3nnnn3Cc3ccccc3)N3CCc4ccccc43)c(=O)[nH]c2c1 (stereo unspecified) — lower, -2.82%
- COC(=O)\C(C(C)=O)=C(/C=C/C=C/C=C/N(C)C)N(C)C — lower, -3.51%
- O=C(NCCc1c[nH]c2ccccc12)c1ccc(S(=O)(=O)NCc2ccco2)cc1 — lower, -1.73%
- COc1ccc(S(=O)(=O)Cc2ccc(C(=O)N3CCN(c4ccccc4)CC3)o2)cc1 — lower, 2.72%
- CC1=C(C(=O)Nc2ccccc2F)C(c2ccsc2)C2=C(CC(c3ccccc3)CC2=O)N1 (stereo unspecified) — higher, 4.39%
- O=C1NC(c2ccc(Br)cc2)=N/C1=C/c1ccco1 — lower, -4.77%

For `C[c-]1[c-](C)[c-](C)[c-](C)[c-]1C.[Fe].c1cc2nccc(N3CCCC3)[c-]2c1` (stereo unspecified), the IC50 was 28 µM (active).
